Assay outcomes (PubChem BioAssay)
In the library only some 22% were active in any assay of this set; here they are far more common.
LmPK inh: blocks Leishmania mexicana pyruvate kinase activity; purified LmPK, Kinase-Glo ATP luminescence, 1 h; Q27686; Potency, µM (titrated, usually from 57.5 µM), for inactives: at the highest dose activity change, negative = inhibition, usual class: inhibitors; 0.37% of 290,000 active; further: potency means the concentration at half of the fitted maximal effect; on the % scale 0 is the no-effect control and ±100 the full control effect
Target sequence (Q27686 whole entry, looked up): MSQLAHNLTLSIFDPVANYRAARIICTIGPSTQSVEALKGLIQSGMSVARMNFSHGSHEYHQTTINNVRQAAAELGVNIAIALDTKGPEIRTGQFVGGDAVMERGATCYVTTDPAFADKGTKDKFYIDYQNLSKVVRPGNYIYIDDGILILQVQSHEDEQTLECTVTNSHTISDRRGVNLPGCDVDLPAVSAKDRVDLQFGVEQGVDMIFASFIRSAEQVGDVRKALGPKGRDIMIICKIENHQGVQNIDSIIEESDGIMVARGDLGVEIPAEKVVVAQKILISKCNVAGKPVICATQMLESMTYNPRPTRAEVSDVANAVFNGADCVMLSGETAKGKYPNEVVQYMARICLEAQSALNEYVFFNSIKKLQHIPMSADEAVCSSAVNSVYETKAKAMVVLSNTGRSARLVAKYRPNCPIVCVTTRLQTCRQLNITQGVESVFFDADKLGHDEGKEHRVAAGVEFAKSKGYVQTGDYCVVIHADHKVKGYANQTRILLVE
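Pyruvate kinase activity monitored as ATP production (luciferase luminescence). Conditions: 0.1 nM enzyme, 0.5 mM PEP, 0.1 mM ADP, 1 h, RT; normalized against uninhibited and no-enzyme wells.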
Shiga toxin inh: blocks Shiga toxin action in Vero cells | Vero cells, Shiga toxin protein synthesis inhibition reporter | inhibition, % at 38.7 µM | 9.2% of 290,000 active | AID 2315; in the data active means inhibition mostly above about 28%, no sharp cut-off; inactive means mostly below about 43%; further: 0% is about no effect
Pf growth 96h: P. falciparum growth inhibition at 96 hours; Potency, µM (series often up to 28.7 µM), without a hit: top-dose activity change, negative = inhibition, most hits filed as inhibitors; P. falciparum luciferase reporter growth, 96 h; AID 504834; 6.9% of 320,000 active; further: potency means the concentration at half of the fitted maximal effect; on the % scale 0 is the no-effect control and ±100 the full control effect
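Two parasite generations (96 h, 37 C, 5% CO2) of compound exposure in infected erythrocytes (0.05% parasitemia, 2% hematocrit). Luciferase-reporter P. falciparum; decreased luminescence indicates inhibited growth, aimed at apicoplast-acting delayed death.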
Cycloheximide cs: affects cycloheximide protein synthesis inhibition readout, counter-screen. cell reporter, cycloheximide protein synthesis inhibition counterscreen. max response, %. 12% of 300,000 active. AID 2314; in the data active means max response mostly above about 13%, no sharp cut-off; inactive means mostly below about 14%; further: read at 38.3 µM for the half of the compounds with a filed dose; 0% is about no effect
Pf growth 48h: P. falciparum growth inhibition at 48 hours (one generation). P. falciparum luciferase growth in erythrocytes, 48 h. Potency, µM (titrated, usually from 28.7 µM), without a hit: top-dose activity change, negative = inhibition, usual class: inhibitors. 5.9% of 310,000 active. AID 504832; further: potency means the concentration at half of the fitted maximal effect; on the % scale 0 is the no-effect control and ±100 the full control effect
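Firefly luciferase activity from engineered P. falciparum reports growth; inhibitors lower the luminescent signal. Cultures contained 2% hematocrit erythrocytes at 0.1% final parasitemia.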
* hit, by the source's call; i = inactive; ? = inconclusive; / = no result given; [ ] = remark or other dose. Unless noted, the call rests on the fitted dose curve; in most records, active means well fitted inhibition curve with a large enough effect; inconclusive means small, poorly fitted or top-dose-only effect, or another doubt; inactive means no such curve, though single readings can be large or run the other way.

SMILES	LmPK inh	Shiga toxin inh	Pf growth 96h	Cycloheximide cs	Pf growth 48h
CC1S/C(=N/N=C/c2ccco2)N(Cc2ccccc2)C1=O (centres undefined)	0%	99*	-10%	35*	-13%
N/C(=N\OC(=O)COc1ccccc1)c1ccc(Cl)cc1	-1%	14	13µM*	-1	66%
CCO[C@H]1OC(C(=O)N2CCOCC2)=C[C@@H](c2cn(C(C)=O)c3ccccc23)[C@@H]1CCCO	2%	-9	-15%	1	7%
Cc1ccc(Nc2n[nH]c(C)c2[N+](=O)[O-])c(C)c1	3%	44	39%	19	52%
O=C1CCC[C@@H]2CC(NCc3ccc(Cl)c(Cl)c3)C[C@@H]3CCN1[C@H]23 (some centres undefined)	/	i	/	-5	/
CC(=O)Nc1ccc2nc(-c3cccnc3)[nH]c2c1	-3%	19	32%	10	80%
CN(C)CCCNc1nc(N)c([N+](=O)[O-])c(NC2CCCCC2)n1	6%	-7	-28%	1	-20%
O=c1ccnc(SCCc2ccccc2)[nH]1	-5%	10	27%	5	-8%
Cc1cc(Br)ccc1N=C1NC(=O)CS1	0%	-1	-29%	-3	-5%
Cc1ccc2nc(-c3ccncc3)cc(C(=O)Nc3ccc(F)cc3C)c2c1	-1%	-5	?	-2	6.6µM*
O=C(NC1=NCCS1)c1ccc(-c2ccc(Cl)cc2)o1	1%	77*	?	56*	/
COc1cc(C(=S)N2CCCC2)ccc1OCc1ccccc1	1%	66*	-10%	30*	45%
CCOc1ccc(Cc2nnc(SCC(=O)c3ccc(OC)cc3)o2)cc1	6%	-9	12µM*	-1	-16%
Clc1ccc(Cl)c(-c2nc(-c3ccncc3)no2)c1	10%	/	?	-2	14%
CCC(C)NC(=O)c1cc2c(=O)n3ccccc3nc2s1 (centres undefined)	0%	32*	?	35*	40%
O=c1c(-c2ccccc2)nnc2sc(COc3ccc(Br)cc3)nn12	2%	-4	1%	-1	9%
OC(CSc1c(Cl)cccc1Cl)CN1CCN(c2ccc(F)cc2)CC1 (centres undefined)	1%	-5	?	-1	?
Cc1oc(-c2ccccc2F)nc1CS(=O)(=O)CC(=O)NCCCN1CC(C)CC(C)C1 (centres undefined)	-3%	12	?	-2	?
Cn1c(=Nc2ccccc2)sc2ccccc21	8%	82	/	36*	0%
COc1cc(/C=C2\SC(=S)N(CC(=O)O)C2=O)ccc1OC(=O)c1ccco1	2%	2	-9%	-6	93%
O=C(/C(C=Nc1ccc(F)cc1)=C(/O)c1ccco1)C(F)(F)F	-11%	62*	255%	60*	293%
Cc1ccc(SCC(=O)NCC2CCCO2)cc1 (centres undefined)	1%	28	-36%	13	47%
COc1cc(CNc2ncnc3ccc(-c4c(C)noc4C)cc23)cc(OC)c1OC	/	3	/	-4	/
COc1ccc(NCc2ccc3c(c2)OCO3)cc1Cl	4%	43*	/	22*	18%
CCOC(=O)CSc1nc(C)c2cccc(C)c2n1	3%	14	10%	10	0%
SMILES	LmPK inh	Shiga toxin inh	Pf growth 96h	Cycloheximide cs	Pf growth 48h
CNC(=O)c1ccsc1NC(=O)c1ccc2c(c1)CCCC2	-9%	35	163%	23*	133%
CCOc1ccc(CCNC(=O)c2ccc(S(=O)(=O)N3CCCC3)cc2)cc1OCC	/	/	?	/	12µM*
O=C(NNS(=O)(=O)c1ccc(Cl)cc1)c1cc(-c2ccccc2)nc2ccccc12	1%	10	12%	-3	-2%
CCC1S/C(=N/N=C/c2ccco2)N(Cc2ccc(F)cc2)C1=O (centres undefined)	0%	24	?	12	?
COc1ccc(CCn2c(C)cc(C(=O)CSc3nnc(N)s3)c2C)cc1	-2%	1	9.3µM*	8	?
O=C(COC(=O)c1cc(Br)ccc1Cl)NC1CCCC1	12%	17	24%	10	12%
COc1ccc2nc(NC(=O)CSc3nc(C)cc(=O)[nH]3)sc2c1	5%	31	/	27*	26%
O=C(O)c1cccc(N/N=C/c2cn(-c3ccccc3)nc2-c2cccs2)c1	-3%	150*	66%	52*	204%
COCCn1c(=N)c(C(=O)NCc2ccco2)cc2c(=O)n3cc(C)ccc3nc21	-5%	-10	14%	-1	?
Cc1c(CCO)c(=O)[nH]n1C(=O)c1ccc(F)cc1	-7%	65*	1%	24*	-7%
CCOC(=O)c1cc(-c2ccc(C)o2)nn1CCC#N	2%	13	12µM*	2	?
CCC(C)(C)n1nnnc1CN(Cc1cccs1)Cc1cc2cc(OC)ccc2[nH]c1=O	2%	-12	/	-4	13µM*
Cc1cc(C)cc(C(=O)N(C)[C@H](Cc2ccc(-c3ccccc3)cc2)C(=O)N[C@@H](Cc2c[nH]c3ccccc23)C(=O)O)c1	/	-4	/	-3	/
CCCC(=O)NC(c1ccccc1Cl)c1c(O)ccc2ccccc12 (centres undefined)	1%	-6	22%	1	10µM*
COc1ccc2[nH]c3c(c2c1)CCN1C(=O)N([C@@H](C)C(=O)NCCc2ccc(OC)c(OC)c2)C(=O)[C@]31C	1%	-4	10µM*	-2	?
COc1ccc(-n2c(SCC(=O)NCC3CCCO3)nc3ccccc32)cc1 (centres undefined)	3%	3	?	-4	/
COCCN(CCOC)C(=O)c1cc2c(=O)n3ccccc3nc2s1	7%	23	3%	34*	34%
O=C(CO/N=C1\CCCc2nonc21)Nc1ccccc1Cl	-2%	18	-28%	10	?
CCOC(=O)C1CCCN(C(=O)c2ccc(Cl)cc2)C1 (centres undefined)	0%	-8	32%	-2	8%
COc1ccc(CCN2CCCn3c2nc2c3c(=O)n(CC(N)=O)c(=O)n2C)cc1OC	0%	-5	9%	-8	12%
CCCc1cc(=O)oc2cc(C)cc(OC(C)C(=O)NCCN3CCOCC3)c12 (centres undefined)	6%	10	9.3µM*	9	10µM*
N/C(=N\OC(=O)c1ccc(Cl)cc1)c1ccn[nH]1	-27%	49*	2%	39*	-48%
CC(C)(C)OC(=O)NN1CC(=O)N2Cc3[nH]c4ccccc4c3C[C@H]2C1=O	5%	11	29%	1	0%
O=C(N/N=C/c1c(O)n(-c2ccccc2)c(=S)[nH]c1=O)c1ccccc1	-2%	60*	36%	40*	24%
Nn1c(COc2ccccc2F)nnc1SCC(=O)NC1CCS(=O)(=O)C1 (centres undefined)	/	/	25%	/	14%
COc1cc(OC)c2c(-c3ccccc3)cc(=O)oc2c1C(CCN1CCCCC1)c1ccc2c(c1)OCO2 (centres undefined)	0%	-2	9.3µM*	-3	?
